“And” between values parts separate entries of the source, which are not always exact repeats. Equal values may be shown once. Values without a mark were called inactive. Records with an inconclusive call do not appear. The source made the active and inactive calls. Calls follow the shape of the dose curve; as a rule, active = well fitted curve in the direction sought with a large enough effect; inconclusive = small, poorly fitted or top-dose-only effect, or another doubt; inactive = no such curve, though single readings can be large; an effect the other way counts as inactive or inconclusive.

The target in test [1] is Peroxisome proliferator-activated receptor alpha (Homo sapiens) (UniProt Q07869). The test is described as follows: qHTS assay for small molecule agonists of the peroxisome proliferator-activated receptor alpha (PPARalpha) signaling pathway (AID 651778). Also: % of control where 0% means no effect. Particulars: PathHunter PPARalpha complementation, chemiluminescence, 6 h; active compounds read high. Put shortly:
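Enzyme-fragment complementation assay in which ligand-bound PPARalpha translocates and forms an active enzyme that generates chemiluminescence. Cells were plated overnight, exposed to compound for 6 hr at 37 C, and then given detection reagent for 60 min at room temperature.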

Test [2] concerns the target Arylsulfatase A (Homo sapiens) (UniProt P15289). The test is described as follows: qHTS screen for enhancers of Arylsulfatase A (ASA1): LOPAC Validation Assay (AID 720538). Conditions: ASA enzyme activity, LOPAC qHTS enhancer assay; series mostly up to 57.5 µM. Put shortly:
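Read-out: fluorescence at Ex=525/Em=598 nm after 1N NaOH final stop. Patient fibroblasts carrying ASA-I179S had 48h compound exposure, then 14h room-temperature pNCS hydrolysis (0.5mM final) in lysis buffer. Signal increase = enhanced activity.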
On the technique in general: In qHTS, concentration-response curves come from the screen itself.

Test [3] is described as follows: qHTS for compounds that reverse cellular toxicity of Amyloid beta (A-beta) peptide in yeast: LOPAC Validation Assay (AID 720559).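 Also: plate controls were DMSO for no effect and equimolar ferric chloride plus clioquinol rescue for full effect.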 Particulars: yeast expressing A-beta; Potency: rescue of growth toxicity; series mostly up to 46.1 µM. Put shortly:
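OD600 growth readout after 48 hr at 30 C; A-beta-toxic yeast plus pinned compounds in medium. Normalization: DMSO = negative, equimolar FeCl3 + clioquinol = positive.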

Test [4] in a line: qHTS assay for environmental chemicals that activate the Aryl hydrocarbon Receptor (AhR) signaling pathway (AID 651777). Also: nearly all actives have a fitted effect of over 15% in size. Also: potency is read from the fitted curve at half-maximal effect. As to activation: % of control where 0% means no effect. Conditions: 1A2-DRE human hepatoma cells, luciferase, 24 h; activation: active compounds read high. Put shortly: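 Reporter gene assay: hepatoma cells with DRE/CYP1A2-luciferase, 24 hr compound incubation at 37 C, 5% CO2, luminescence after One-Glo (30 min, RT).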

The target in test [5] is Nuclear receptor ROR-gamma (Homo sapiens) (UniProt P51449). Put plainly: qHTS assay for small molecule antagonists of the retinoid-related orphan receptor gamma (ROR-gamma) signaling pathway (AID 651802). Also: nearly all actives have a fitted effect of over 60% in size. Also: potency is read from the fitted curve at half-maximal effect. Conditions: ROR-gamma antagonist cell reporter assay; series mostly up to 92.2 µM. In a few lines:
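CHO cells with TET-inducible ROR-gamma and RORE-luciferase reporter, dosed then doxycycline-induced. After 16 h at 37C, One-Glo luminescence read; decreased signal indicates antagonism.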

The target in test [6] is Tyrosine-protein kinase Yes (Homo sapiens) (UniProt P07947). Put plainly: qHTS for small molecule inhibitors of Yes1 kinase: Primary Screen (AID 686947).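 Also: plate controls were DMSO with enzyme for no effect and no-enzyme DMSO wells for full effect; nearly all actives have a fitted effect of over 60% in size.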 Conditions: Yes1 kinase biochemical qHTS inhibition; series mostly up to 76.9 µM. Put shortly:
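Yes1 (4 nM) preincubated 20 min with compound, then 60 min room-temperature reaction with 0.1 mM ATP and 0.3 mg/mL poly(E4Y) in pH 7.5 Tris, 10 mM MgCl2. ADP measured by ADP-Glo luminescence, normalised to enzyme/no-enzyme controls.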

A short description of test [7]: qHTS for small molecule inhibitors of Yes1 kinase: Counter Assay (AID 686950).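 Also: no kinase present so only ADP-Glo detection of a fixed ADP amount is tested; luminescence from ADP-Glo reporting ADP in a fixed ATP and ADP mixture; 0% = DMSO wells with ATP plus ADP and -100% = ATP-only wells without ADP.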 Particulars: series mostly up to 76.9 µM. An excerpt:
The Src family of non-receptor protein tyrosine kinases contains nine members, including Yes1, Src, Fyn, Lyn, and […]. These kinases have important roles in a variety of cellular functions, such as cell proliferation, survival, and differentiation. Src, the most well characterized member of this family, has been previously identified as a proto-oncogene. […] In melanoma, it has been shown that Yes1, and not other family members, such as Src, is functionally involved in the malignant phenotype. Additionally, a recent study examining the downregulation of Yes1 by shRNA found significant effects on cell survival/growth for basal-like and Her2-positive breast cancers. Despite the potential for Yes1 to be a target for the above-described cancers, there are very few reports on the identification of potent and selective inhibitors of Yes1 kinase. […]
Two microliter of buffer (columns 1-48) are dispensed into Greiner, white solid-bottom 1536-well assay plates. […] The amount of ADP is then quantified by the ADP-Glo Kit (Promega, Madison, WI). First, 2 uL of the first kit reagent is added, and the reaction is incubated for 45 minutes; then, 4 uL of the second kit reagent are added and the reaction is incubated for 30 minutes at which time the luminescence is read on a Viewlux plate reader (Perkin-Elmer, Waltham, MA). […]

Peroxisome proliferator-activated receptor alpha (Homo sapiens), sequence (Q07869 whole entry, looked up, the tested form may be a part): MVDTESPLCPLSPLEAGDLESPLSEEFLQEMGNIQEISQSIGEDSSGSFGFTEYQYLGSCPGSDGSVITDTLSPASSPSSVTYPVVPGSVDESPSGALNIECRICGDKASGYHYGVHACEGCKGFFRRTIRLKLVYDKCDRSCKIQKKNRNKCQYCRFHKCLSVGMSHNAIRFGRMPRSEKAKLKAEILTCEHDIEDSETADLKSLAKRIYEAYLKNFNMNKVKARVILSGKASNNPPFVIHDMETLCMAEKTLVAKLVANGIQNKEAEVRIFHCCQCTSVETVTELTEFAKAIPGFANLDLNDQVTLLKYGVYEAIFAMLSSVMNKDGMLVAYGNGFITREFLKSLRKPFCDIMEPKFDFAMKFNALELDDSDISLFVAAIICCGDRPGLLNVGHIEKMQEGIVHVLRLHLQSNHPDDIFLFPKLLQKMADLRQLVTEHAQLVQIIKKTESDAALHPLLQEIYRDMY
Nuclear receptor ROR-gamma (Homo sapiens), sequence (P51449 whole entry, looked up): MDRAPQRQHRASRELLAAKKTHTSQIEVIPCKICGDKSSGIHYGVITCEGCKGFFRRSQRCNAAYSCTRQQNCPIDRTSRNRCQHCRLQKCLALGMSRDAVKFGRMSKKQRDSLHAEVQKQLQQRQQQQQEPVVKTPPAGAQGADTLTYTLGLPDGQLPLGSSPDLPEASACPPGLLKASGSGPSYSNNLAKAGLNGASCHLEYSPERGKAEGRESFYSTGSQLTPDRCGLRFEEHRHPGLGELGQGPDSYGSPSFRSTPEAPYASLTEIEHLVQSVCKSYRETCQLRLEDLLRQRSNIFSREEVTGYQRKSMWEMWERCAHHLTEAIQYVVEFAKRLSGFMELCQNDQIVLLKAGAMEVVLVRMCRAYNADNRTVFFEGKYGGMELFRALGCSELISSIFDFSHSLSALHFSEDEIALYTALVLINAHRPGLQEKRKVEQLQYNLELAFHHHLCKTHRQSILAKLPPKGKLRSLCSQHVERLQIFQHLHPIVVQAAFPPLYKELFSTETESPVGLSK
Arylsulfatase A (Homo sapiens), sequence (P15289 whole entry, looked up): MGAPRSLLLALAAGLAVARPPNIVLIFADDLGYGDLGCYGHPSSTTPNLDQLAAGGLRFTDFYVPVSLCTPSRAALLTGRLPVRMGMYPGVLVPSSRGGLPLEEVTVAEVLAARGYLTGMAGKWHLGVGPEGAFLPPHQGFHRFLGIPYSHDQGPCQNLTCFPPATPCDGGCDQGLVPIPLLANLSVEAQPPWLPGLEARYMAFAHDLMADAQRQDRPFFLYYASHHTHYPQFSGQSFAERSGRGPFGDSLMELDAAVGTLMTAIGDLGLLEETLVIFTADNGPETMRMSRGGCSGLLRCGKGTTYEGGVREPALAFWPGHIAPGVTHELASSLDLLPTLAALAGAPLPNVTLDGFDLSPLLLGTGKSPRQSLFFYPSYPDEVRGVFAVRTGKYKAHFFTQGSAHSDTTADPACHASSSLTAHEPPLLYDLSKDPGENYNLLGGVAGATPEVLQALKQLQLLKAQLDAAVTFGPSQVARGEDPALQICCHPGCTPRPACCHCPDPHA
Tyrosine-protein kinase Yes (Homo sapiens), sequence (P07947 whole entry, looked up): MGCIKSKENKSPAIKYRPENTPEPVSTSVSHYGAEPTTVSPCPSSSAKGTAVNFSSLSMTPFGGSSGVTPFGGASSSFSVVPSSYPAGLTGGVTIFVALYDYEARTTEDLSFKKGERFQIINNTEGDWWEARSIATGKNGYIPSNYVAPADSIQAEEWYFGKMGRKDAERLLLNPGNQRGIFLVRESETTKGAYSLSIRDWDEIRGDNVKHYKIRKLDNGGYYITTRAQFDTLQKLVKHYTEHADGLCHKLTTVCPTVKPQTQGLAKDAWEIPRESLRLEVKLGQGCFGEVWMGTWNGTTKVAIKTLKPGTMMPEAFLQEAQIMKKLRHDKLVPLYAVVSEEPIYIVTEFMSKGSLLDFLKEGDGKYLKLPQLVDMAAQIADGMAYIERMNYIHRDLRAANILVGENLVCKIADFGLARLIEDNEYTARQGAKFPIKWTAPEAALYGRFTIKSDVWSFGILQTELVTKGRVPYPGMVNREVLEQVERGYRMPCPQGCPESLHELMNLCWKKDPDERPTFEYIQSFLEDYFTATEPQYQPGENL

On to `Oc1ccccc1O`, for which the max response in test [1] is -0.837%. For the same compound, the Potency result in test [2] and in test [3] was “inactive” in each case.
On to `N=C1N=C(N)c2cc3ccccc3cc21`, for which the activation in test [4] was 12.9%. Also, in test [1], the max response was -3.58%. In addition, the Potency in test [5] is 59.6 µM (active).
Consider `Nc1ccc(O)c(C(=O)O)c1`, for which the activation in test [4] is 0.023% and -1.58%. Moreover, the max response in test [1] is -9.31% and -0.252%. Also, the Potency result in test [5] was “inactive”.
Consider `O=C(O)[C@H](O)[C@@H](O)[C@H](O)[C@H](O)CO`, for which the activation in test [4] is -0.169%. The max response in test [1] is -0.488%.
With `C=CCc1cccc(/C=N/NC(=O)CN2CCN(Cc3ccccc3)CC2)c1O`, the outcome in test [6] and in test [7] was inactive.
Regarding `CC(C)OC(=O)c1cc(C(=O)OC(C)C)cc([N+](=O)[O-])c1`, the activation in test [4] was 4%. Besides, the max response in test [1] was 0.0203%.
Take `O=C(Nc1ccccc1)c1cc([N+](=O)[O-])ccc1Cl`: the Potency in test [4] is 14.1 µM (active). In addition, the max response in test [1] is 0.605%. Also, in test [3], the Potency entry was “inactive”.
In the case of `CC(C)NCC(O)COc1cccc2ccccc12` (stereo unspecified), the activation in test [4] is 1.27% and 9.4%. Further, the max response in test [1] is -1.25% and -0.701%. Also, the Potency entry in test [5], in test [2] and in test [3] was “inactive” throughout.
`CCCCCCCCCCCCCCCC(=O)OC(C)C`: the max response in test [1] is 0.689%.
With `c1cnc2c(c1)ccc1cccnc12`, the activation in test [4] is 2.54%. In test [1], the max response was -3.72%. Further, the Potency in test [5] was 2.37 µM (active). For the same compound, in test [3], the Potency entry is “inactive”.
With `CCCCCCCCCCCCCCCCCC(=O)O`, in test [4], the activation is 0.0234% and 0.947% and 1.53%. Moreover, the max response in test [1] was 3.29% and 5.21% and -0.146%. Also, in test [5], the Potency result is “inactive”.

Values taken from PubChem BioAssay (NCATS).
